# Screening data as filed in PubChem.
# Hits are enriched below; roughly 21% of the tested compounds scored in any of these assays.
# Shiga inhibitor – A qHTS for Small Molecule Inhibitors of Shiga Toxin. Vero cells, Shiga toxin protein synthesis inhibition reporter. inhibition, % at 38.7 µM. 290,000 compounds, 9.2% hits; in the data active means inhibition mostly above about 28%, no sharp cut-off; inactive means mostly below about 43%; further: 0% is about no effect
# Pf growth 96h – Primary qHTS for delayed death inhibitors of the malarial parasite plastid, 96 hour incubation; P. falciparum luciferase reporter growth, 96 h; Potency, µM (doses to about 28.7 µM), without a hit: at the highest dose activity change, negative = inhibition, usual class: inhibitors; 320,000 compounds, 6.9% hits; AID 504834, 2011; further: potency means the concentration at half of the fitted maximal effect; on the % scale 0 is the no-effect control and ±100 the full control effect
#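 Luminescence readout: decreased luciferase signal marks inhibited growth of reporter-expressing P. falciparum in infected red cells (2% hematocrit, 0.05% parasitemia final), exposed to compound two generations (96 h, 37 C, 5% CO2).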
# NS1 function inh – qHTS Assay for Inhibitors of Influenza NS1 Protein Function; 270,000 compounds, 0.4% hits; Potency, µM (titrated, usually from 46.1 µM), without a hit: at the top dose activity, positive = more growth; calls by dose curve; further: potency means the concentration at half of the fitted maximal effect; actives are rising curves; nearly all actives have a fitted effect of over 50% in size
#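 In this qHTS, NS1 from influenza A is expressed in budding yeast, where it slows growth. Cells are switched from glucose to 2% galactose medium (pH 6.0, -URA), treated with compound, and growth recovery is read at OD600.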
# Pf growth 48h – Primary qHTS for delayed death inhibitors of the malarial parasite plastid, 48 hour incubation; 310,000 compounds, 5.9% hits; Potency, µM (top dose mostly 28.7 µM), without a hit: at the highest dose activity change, negative = inhibition, hits mostly inhibitors; P. falciparum luciferase growth in erythrocytes, 48 h; further: potency means the concentration at half of the fitted maximal effect; on the % scale 0 is the no-effect control and ±100 the full control effect
#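 A one-generation exposure of luciferase-tagged malaria parasites in RPMI 1640/Albumax erythrocyte culture, 37 C and 5% CO2. Inhibition is inferred from decreased luminescence after adding detection reagent.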
# Cycloheximide cs – Cycloheximide Counterscreen for Small Molecule Inhibitors of Shiga Toxin. cell reporter, cycloheximide protein synthesis inhibition counterscreen. max response, %. 300,000 compounds, 12% hits. AID 2314, 2010; in the data active means max response mostly above about 13%, no sharp cut-off; inactive means mostly below about 14%; further: read at 38.3 µM for the half of the compounds with a filed dose; 0% is about no effect
# The depositor's hits bear a star; ? = inconclusive; · = no result given; [ ] = another dose, or the depositor's remark. Unless noted, the call rests on the fitted dose curve; in most records, active means well fitted inhibition curve with a large enough effect; inconclusive means small, poorly fitted or top-dose-only effect, or another doubt; inactive means no such curve, though single readings can be large or run the other way.
SMILES,Shiga inhibitor,Pf growth 96h,NS1 function inh,Pf growth 48h,Cycloheximide cs
CS(=O)(=O)N(CC(=O)Nc1ccc(S(=O)(=O)N2CCOCC2)cc1)c1ccccc1Br,9,?,-7%,-23%,-4
CN(C)c1ccc(CNC(=O)CCc2ccc(S(=O)(=O)N3CCCCCC3)cc2)cc1,·,?,·,12µM*,·
CCn1cc(CN2CCCC(C(=O)Nc3cccc(-n4cccn4)c3)C2)c(C)n1 (stereo unspecified),-6,10µM*,-6%,-29%,16
CSCCC(NC(=O)c1cccc(C)c1)C(=O)OCC(=O)NC(=O)c1cccn1C (stereo unspecified),29,20%,-9%,10%,-2
CN(CCC1CCCCO1)C(=O)CCc1nnc(CCCCc2ccccc2)o1 (stereo unspecified),33,11%,-5%,-21%,17*
O=C(Nc1ccc2c(c1)OCO2)c1ccc(Br)s1,45*,8.3µM*,-9%[9.22 µM],189%,35*
CC1(C(=O)NCc2ccccn2)C=CCN1C(=O)c1ccccc1 (stereo unspecified),25,-5%,-13%,23%,9
CC(C)CNC(=S)N1CCC(NC(=O)c2ccco2)CC1,6,12µM*,·,-3%,-1
CCN(CC)Cc1c(O)ccc2occ(C(=O)c3ccccc3)c12,78*,?,1%,38%,39*
C/C(=N\Nc1ccc(S(=O)(=O)Nc2ccc(Cl)cc2)cc1[N+](=O)[O-])c1ccc(N2CCOCC2)cc1,-5,4.1µM*,6%,?,-3
O=C(Nc1ccc(Cn2cccn2)cc1)c1ccc(COc2cccc(Br)c2)cc1,22,?,-2%,·,19*
CC(CCc1ccccc1)NC(=O)Cc1cccs1 (stereo unspecified),9,26%,-1%,0%,2
COc1cnc(-c2ccccn2)nc1Oc1ccccc1,-4,?,·,12µM*,1
CC(c1nccs1)N(C)C(=O)c1ccc(OC2CCN(CCc3ccccc3)CC2)cc1 (stereo unspecified),-4,18%,-1%,?,-2
Cn1c2cc(C(=O)O)sc2c2cnn(Cc3ccccc3F)c(=O)c21,-1,·,·,·,0
Cc1ccc(C2=NOC(=O)/C2=C\C=C\c2ccccc2)cc1,3,2.9µM*,1%,-20%,8
COc1ccc(C(c2nnnn2C2CCCC2)N2CCN(c3ccccc3)CC2)cc1 (stereo unspecified),4,?,-3%,9.3µM*,3
CCC(C)NC(=O)c1ccc2c(SCC(=O)O)c3c(nc2c1)CCCC3 (stereo unspecified),16,?,-3%,-5%,-5
Cc1ccc(OCCSc2nc3ccccc3n2CCC(=O)O)cc1,9,-6%,29%,-17%,0
Cc1cc2nnc(SCc3ccccc3)n2c(N)n1,3,57%,1%,2%,1
O=C(NC1CCCCC1)C(c1ccc(F)cc1)N(Cc1cccs1)C(=O)CN1C(=O)c2ccccc2S1(=O)=O (stereo unspecified),-7,14%,3%,-1%,-2
COc1ccccc1C(CNC(=O)c1cc(C)nc2ccccc12)N(C)C (stereo unspecified),-4,22%,10%,9%,2
CSc1nc(S(=O)(=O)c2ccc(C)cc2)c(Cl)s1,8,?,·,12µM*,-2
CSc1ccc(CN(C)C(=O)C23CC4CC(CC(Cl)(C4)C2)C3)cc1,2,?,-19%,?,-2
CCCSc1nc2c(cnn2-c2ccccc2)c(=O)[nH]1,-13,68%,2%,16%,5
SMILES,Shiga inhibitor,Pf growth 96h,NS1 function inh,Pf growth 48h,Cycloheximide cs
COc1ccc(Nc2nc(-c3sc(C)nc3C)cs2)c(OC)c1,13,?,-108%,-8%,8.8*
O=[N+]([O-])c1ccccc1,·,-6%,·,-7%,·
O=C(COc1ccc2c(c1)C(=O)CC1(CCCCC1)O2)NCc1ccccn1,-14,?,-15%,?,-3
Cc1cc(C)c(/C([O-])=C(/C(=S)Nc2ccc(SC(F)F)cc2)[n+]2ccccc2)cc1C,-3,?,·,12µM*,16
C/C(=N\N=C(N)N)c1ccc(Cl)c(Cl)c1,-20,?,3%,4.1µM*,-2
CCN(CC)CC(=O)Nc1ccc2c(c1)Nc1ccccc1CC2,33*,-62%,-10%,?,21*
CCOc1ccccc1C(=O)Nc1ccc2c(c1)C(=O)NC2=O,·,?,12%,20%,-2
O=C(OCn1ncc(Br)c(Br)c1=O)c1c(F)cccc1F,3,·,-135%,?,17*
Cc1sc2nc(C3CC3)nc(NCCNS(=O)(=O)c3ccccc3)c2c1C,-3,-12%,-19%,9.3µM*,8
Cc1c(Cl)cccc1NC(=S)N(CCCN1CCOCC1)Cc1cccs1,3,-6%,-7%,?,-5
Cc1cc(Cl)ccc1OC(C)C(=O)Nc1ccccc1N1CCOCC1 (stereo unspecified),-9,·,-47%,7.4µM*,-2
COc1ccc(-c2nnc(SCc3ccccc3F)o2)cc1OC,52*,23%,-12%,47%,21
CCCn1c(C(C)Nc2nc(-c3ccc(C)cc3)cs2)nc2ccccc21 (stereo unspecified),23,9.3µM*,16%,?,3
CCOc1ccc(C(C)NC(=O)c2cc(=O)[nH]c3ccccc23)cc1OCC (stereo unspecified),-9,3%,-6%,-8%,-1
O=C(Nc1cccc(S(=O)(=O)N2CCCCC2)c1)c1ccc([N+](=O)[O-])o1,14,9.3µM*,·,?,29*
O=C(c1c[nH]c(C(=O)C(Cl)(Cl)Cl)c1)c1ccccc1Br,-2,?,·,13µM*,-2
COc1ccc(NS(=O)(=O)c2cc(NC(=O)c3ccco3)ccc2N2CCCCC2)cc1,17,9.3µM*,10%,?,8
CN(CC(=O)Nc1ccc(F)cc1)c1ccc(S(=O)(=O)N2CCCCC2)cc1[N+](=O)[O-],11,?,24%,?,-2
O=C(NCCCn1ccnc1)c1cc(-c2ccc(Cl)cc2)nc2ccccc12,-8,28%,3%,?,-3
Cc1nc2ccccc2c(=O)n1N(c1ccccc1)c1ccccc1,10,4%,·,?,-5
COc1ccc(CC(=O)NNC(=O)[C@@H]2CCCC[C@@H]2C(=O)O)cc1,-11,12%,-1%,114%,5
C=CCNc1nc(Nc2ccc([N+](=O)[O-])cc2)nc(N2CCCC2)n1,-11,?,·,-24%,26*
S=C(NCC1CCCO1)Nc1ccccc1 (stereo unspecified),6,43%,5%,43%,1
O=C(Nc1ccc(F)cc1)c1ccc(S(=O)(=O)N2CCCC2)cc1,-5,-4%,-2%,?,-3
FC(F)(F)c1ccc(NC(=S)NC2CCCCC2)cc1,82*,?,·,?,44*
Cn1c(O)c(/C=N/N2CCOCC2)c(=O)n(C)c1=S,-1,36%,-1%,13µM*,2
